# Data reported in PubChem BioAssay (Tox21).
# A number with no mark means an inactive call. Inconclusive results are not listed. Where a call stands in place of a potency, no number is given. The source made the active and inactive calls. Unless noted, calls follow the shape of the dose curve; as a rule, active = well fitted curve in the direction sought with a large enough effect in the repeat runs; inconclusive = weak or mixed curves; inactive = flat fitted curve, though single readings scatter.
# Key:
# [1] = qHTS assay to test for compound auto fluorescence at 535 nm (green) in HEK293 cells (AID 720680)
# [2] = qHTS assay to test for compound auto fluorescence at 460 nm (blue) in HEK293 cell free culture (AID 720681)
# In short: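 Test compounds were pinned into cell-free culture medium (DMEM with 10% FBS) and fluorescence was read directly at Ex/Em 405/460 nm. Signals were expressed as fluorescence equivalents of triamterene, with DMSO vehicle as control.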
# [3] = qHTS assay to test for compound auto fluorescence at 535 nm (green) in HEK293 cell free culture (AID 720682)
# In short: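 Read-out: 485/535 nm fluorescence intensity, calibrated against fluorescein. Medium only (DMEM + 10% FBS, no cells); test compound or DMSO vehicle added by pintool before plate reading.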
# [4] = qHTS assay to test for compound auto fluorescence at 590 nm (red) in HEK293 cell free culture (AID 720683)
# In short: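 Tox21 10K library compounds were pinned into cell-free DMEM with 10% FBS and fluorescence was read at excitation 540 nm. Activity is expressed as Rose Bengal sodium equivalency.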
# [5] = qHTS assay to test for compound auto fluorescence at 590 nm (red) in HepG2 cell free culture (AID 720684)
# In short: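 Red fluorescence (540 nm excitation, 590 nm emission) was measured after compound transfer into cell-free MEM supplemented with 10% FBS. Values are equivalencies against Rose Bengal sodium.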
# [6] = qHTS assay to test for compound auto fluorescence at 460 nm (blue) in HepG2 cell free culture (AID 720685)
# In short: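 Compound (23 nL) or DMSO pinned into cell-free MEM with 10% FBS; blue fluorescence read at 405/460 nm excitation/emission, expressed as auto-fluorescence equivalency to triamterene.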
# [7] = qHTS assay to test for compound auto fluorescence at 535 nm (green) in HepG2 cell free culture (AID 720686)
# [8] = qHTS assay to test for compound auto fluorescence at 460 nm (blue) in HepG2 cells (AID 720687)
# In short: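 Cells (2,000/well in MEM with 10% FBS) attached overnight at 37 C, then were exposed to compound or DMSO for 1 hr at 37 C, 5% CO2. Fluorescence read at Ex/Em 405/460 nm, expressed as triamterene-equivalent signal.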
# [9] = molecular target: Glucocorticoid receptor (Homo sapiens) (UniProt P04150); test: qHTS assay to identify small molecule agonists of the glucocorticoid receptor (GR) signaling pathway (AID 720691; active = well fitted activation curve with a large enough effect in the signal ratio in the repeat runs, not every such curve was filed as active; the % refers to the signal ratio)
# Chain of Glucocorticoid receptor (Homo sapiens) (P04150 whole entry, looked up): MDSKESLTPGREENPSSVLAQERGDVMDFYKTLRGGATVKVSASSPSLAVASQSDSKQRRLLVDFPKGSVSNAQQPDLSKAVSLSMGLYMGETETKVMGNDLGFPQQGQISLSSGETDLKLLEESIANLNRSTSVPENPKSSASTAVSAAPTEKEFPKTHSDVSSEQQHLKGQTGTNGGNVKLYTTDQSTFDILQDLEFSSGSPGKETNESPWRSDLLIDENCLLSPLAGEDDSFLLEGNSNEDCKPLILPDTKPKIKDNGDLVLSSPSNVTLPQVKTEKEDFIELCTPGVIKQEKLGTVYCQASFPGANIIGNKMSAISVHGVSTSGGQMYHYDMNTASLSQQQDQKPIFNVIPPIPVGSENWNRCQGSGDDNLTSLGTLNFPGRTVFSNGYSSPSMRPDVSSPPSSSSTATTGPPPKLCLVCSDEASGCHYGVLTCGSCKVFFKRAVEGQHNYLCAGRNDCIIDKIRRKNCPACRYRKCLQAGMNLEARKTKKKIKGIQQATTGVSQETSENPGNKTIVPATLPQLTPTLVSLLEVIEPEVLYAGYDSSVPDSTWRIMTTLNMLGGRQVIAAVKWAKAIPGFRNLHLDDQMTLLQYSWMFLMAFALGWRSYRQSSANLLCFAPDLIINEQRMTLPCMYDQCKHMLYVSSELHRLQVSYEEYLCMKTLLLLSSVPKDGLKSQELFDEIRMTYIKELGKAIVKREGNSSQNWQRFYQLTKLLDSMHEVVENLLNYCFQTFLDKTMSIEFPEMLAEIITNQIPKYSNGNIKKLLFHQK
# In short: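 Fluorescence intensity from LiveBLAzer B/G FRET substrate (2 h, room temperature) reports beta-lactamase expression driven by the glucocorticoid response element in GR-bla HeLa cells after 18 h compound exposure at 37 C.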
# [10] = molecular target: Glucocorticoid receptor (Homo sapiens) (UniProt P04150); test: qHTS assay to identify small molecule antagonists of the glucocorticoid receptor (GR) signaling pathway (AID 720692; active = well fitted inhibition curve with a large enough effect in the signal ratio in the repeat runs, not every such curve was filed as active; the % refers to the signal ratio; also: potency is read from the fitted curve at half-maximal effect)
# In short: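 HeLa GR-bla cells; cmpd + dex 5 nM final, 18 h 37 C; LiveBLAzer B/G FRET substrate 2 h RT; fluorescence intensity read. Antagonist mode, qHTS.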
SMILES,outcome [1],Potency [2],outcome [3],outcome [4],outcome [5],Potency [6],outcome [7],Potency [8],Potency [9],Potency [10],"fluorescence, % of fluorescein [1]","fluorescence, % of fluorescent control [2]",activity change [3],"fluorescence, % of fluorescent control [4]","fluorescence, % of Rose Bengal [5]","fluorescence, % of fluorescent control [6]","fluorescence, % of fluorescein control [7]","fluorescence, % of fluorescent control [8]"
FC(Cl)(Cl)Cl,inactive,inactive,inactive,inactive,inactive,inactive,inactive,inactive,inactive,,,,,,,,,
O=[N+]([O-])c1cc([N+](=O)[O-])c2ccccc2c1,inactive,inactive,inactive,inactive,inactive,inactive,inactive,inactive,inactive,,,,,,,,,
CN(C)C1CSSSC1,inactive,inactive,inactive,inactive,inactive,inactive,inactive,inactive,inactive,,,,,,,,,
Oc1cc(Cl)c(Cl)c(Cl)c1,inactive,inactive,inactive,inactive,inactive,inactive,inactive,inactive,inactive,,,,,,,,,
Fc1cccc(Cl)c1CCl,inactive,inactive,inactive,inactive,inactive,inactive,inactive,inactive,inactive,,,,,,,,,
BrC(Br)Br,inactive,inactive,inactive,inactive,inactive,inactive,inactive,inactive,inactive,,,,,,,,,
CC1(C)CC/C(=C/c2ccc(Cl)cc2)C1(O)Cn1cncn1 (stereo not drawn),inactive,inactive,inactive,inactive,inactive,inactive,inactive,inactive,inactive,,,,,,,,,
CC(C)(C)C(O)/C(=C\c1ccc(Cl)cc1Cl)n1cncn1 (stereo not drawn),inactive,inactive,inactive,inactive,inactive,inactive,inactive,inactive,inactive,59.3 µM (active),,,,,,,,
CC(C)CC(C)N (stereo not drawn),inactive,inactive,inactive,inactive,inactive,inactive,inactive,inactive,inactive,inactive,,,,,,,,
CCCN(CCC)CCc1c[nH]c2ccccc12,inactive,inactive,inactive,inactive,inactive,inactive,inactive,inactive,inactive,inactive,,,,,,,,
CCCCCCCCCCCCBr,inactive,inactive,inactive,inactive,inactive,inactive,inactive,inactive,inactive,inactive,,,,,,,,
CCC(C)c1cc([N+](=O)[O-])cc([N+](=O)[O-])c1OC(=O)C=C(C)C (stereo not drawn),inactive,inactive,inactive,inactive,inactive,inactive,inactive,inactive,inactive,19.5 µM (active),,,,,,,,
Cc1cc(C)cc(OP(=O)(Oc2cc(C)cc(C)c2)Oc2cc(C)cc(C)c2)c1,inactive,inactive,inactive,inactive,inactive,inactive,inactive,inactive,inactive,,,,,,,,,
Oc1c(Br)c(Br)c(Br)c(Br)c1Br,inactive,inactive,inactive,inactive,inactive,inactive,inactive,inactive,inactive,13.9 µM (active),,,,,,,,
CCCCCCCCCCCCCN1CC(C)OC(C)C1 (stereo not drawn),inactive,inactive,inactive,inactive,inactive,inactive,inactive,inactive,inactive,inactive,,,,,,,,
BrC(Br)C(Br)(Br)Br,inactive,inactive,inactive,inactive,inactive,inactive,inactive,inactive,inactive,,,,,,,,,
O=C1c2ccccc2C(=O)C1C(=O)C(c1ccccc1)c1ccc(Cl)cc1 (stereo not drawn),inactive,inactive,inactive,inactive,inactive,inactive,inactive,inactive,inactive,12.3 µM (active),,,,,,,,
FC(F)(F)c1cccc(C2=CCN(CCc3ccc4ccccc4c3)CC2)c1,inactive,inactive,inactive,inactive,inactive,inactive,inactive,inactive,inactive,inactive,,,,,,,,
CSCCCN=C=S,inactive,inactive,inactive,inactive,inactive,inactive,inactive,inactive,inactive,,,,,,,,,
C[C@@H]1O[C@@H](O[C@H]2C[C@@H](O)[C@]3(CO)[C@H]4[C@H](O)C[C@]5(C)[C@@H](C6=CC(=O)OC6)CC[C@]5(O)[C@@H]4CC[C@]3(O)C2)[C@H](O)[C@H](O)[C@H]1O,inactive,inactive,inactive,inactive,inactive,inactive,inactive,inactive,inactive,0.268 µM (active),,,,,,,,
Clc1ccc(CCC(Cn2ccnc2)Sc2c(Cl)cccc2Cl)cc1 (stereo not drawn),,,,,,,,,,inactive,0.0661% [at 18.6 µM],0.052% [at 18.6 µM],-0.055% [at 18.6 µM],-0.0573% [at 18.6 µM],0.657% [at 18.6 µM],0.0259% [at 18.6 µM],0.0716% [at 18.6 µM],-0.0565% [at 18.6 µM]
Clc1ccc(C(c2ccc(Cl)cc2)C(Cl)(Cl)Cl)cc1,inactive,inactive,inactive,inactive,inactive,inactive,inactive,inactive,,43.6 µM (active),,,,,,,,
